Source: PubChem BioAssay (Tox21)
Values joined by “and” are separate entries in the source; they are usually repeats but may differ in a detail not shown here. Identical values can stand only once. Records with an inconclusive call do not appear. Where a structure was tested more than once in an assay, its records may differ in their call. Active and inactive are the calls of the source. Calls come from the whole dose curve; as a rule, active = well fitted curve in the direction sought with a large enough effect in the repeat runs; inconclusive = weak or mixed curves; inactive = no such curve, though single readings can be large; an effect the other way counts as inactive or inconclusive.

What was measured:
[1] = qHTS RealTime-Glo MT Cell Viability Assay in HepG2 cells - 40 hour (AID 1224870); note: nearly all actives have a fitted effect of over 50% in size
In short: (§1)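 HepG2 cells (600/well) mixed with RealTime-Glo MT reagent, settled 5 h at 37 C/5% CO2 before compound addition. Nonlytic NanoLuc luminescence from viable-cell prosubstrate reduction read repeatedly during 40 h treatment at 37 C.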

[2] = A CellTox Green Cytotoxicity Assay to monitor cytotoxicity in HEK293 cells - 40 hour (AID 1224871); note: nearly all actives have a fitted effect of over 45% in size
In short: (§2)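 Homogeneous no-lysis format: HEK293 cell suspension mixed with CellTox Green reagent, seeded, incubated 5 h at 37 C/5% CO2, then dosed by pintool with compound in DMSO.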

[3] = qHTS RealTime-Glo MT Cell Viability Assay in HEK293 cells - 16 hour (AID 1224872); note: nearly all actives have a fitted effect of over 50% in size
In short: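 Assay medium contained NanoLuc luciferase plus cell-permeant prosubstrate, added with HEK293 cells at 600 cells/well. After 5 h at 37 C/5% CO2 compounds were added; plates stayed at 37 C for 40 h with serial luminescence reads.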

[4] = qHTS RealTime-Glo MT Cell Viability Assay in HepG2 cells - 8 hour (AID 1224873); note: nearly all actives have a fitted effect of over 55% in size
In short: as §1

[5] = qHTS RealTime-Glo MT Cell Viability Assay in HEK293 cells - 40 hour (AID 1224874); conditions: RealTime-Glo luminescence; max response: stronger effect = lower value; note: nearly all actives have a fitted effect of over 50% in size
In short: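 Measured as luminescence from the same continuously cultured HEK293 wells at successive time points (0, 8, 16, 24, 32, 40 h) after compound addition. Reagent present from seeding; dosing at 5 h; incubation 37 C.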

[6] = A CellTox Green Cytotoxicity Assay to monitor cytotoxicity in HEK293 cells - 24 hour (AID 1224875); note: nearly all actives have a fitted effect of over 45% in size
In short: as §2

[7] = A CellTox Green Cytotoxicity Assay to monitor cytotoxicity in HepG2 cells - 16 hour (AID 1224876); note: nearly all actives have a fitted effect of over 45% in size
In short: (§3)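 Fluorescent DNA-binding dye, 600 HepG2 cells/well, 5 h preincubation then compound in DMSO; same plates read at 0–40 h, 37 C.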

[8] = A CellTox Green Cytotoxicity Assay to monitor cytotoxicity in HepG2 cells - 24 hour (AID 1224878); note: nearly all actives have a fitted effect of over 45% in size
In short: as §3

[9] = A CellTox Green Cytotoxicity Assay to monitor cytotoxicity in HepG2 cells - 40 hour (AID 1224879); note: nearly all actives have a fitted effect of over 40% in size
In short: as §3

[10] = qHTS RealTime-Glo MT Cell Viability Assay in HepG2 cells - 32 hour (AID 1224877); note: nearly all actives have a fitted effect of over 55% in size
In short: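 qHTS, HepG2, 600 cells/well, RealTime-Glo (NanoLuc + prosubstrate) added with cells; 5 h preincubation; DMSO compound addition; 37 C; luminescence at 0/8/16/24/32/40 h.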
% is set by controls: 0 for no effect and ±100 for the full control effect; potency is the fitted concentration of half-maximal effect.

CC(C)N(C(=O)SCC(Cl)=C(Cl)Cl)C(C)C
inactive: Potency [1] | Potency [2] | Potency [3] | Potency [4] | max response [5] -12% and 19.1% | Potency [6] | Potency [7] | Potency [8] | Potency [9]

CC(C)Oc1cc(-n2nc(C(C)(C)C)oc2=O)c(Cl)cc1Cl
inactive: Potency [1] | Potency [4] | Potency [7] | Potency [10] | Potency [8] | Potency [9]
682 nM (active) and inactive: Potency [2]
active: Potency [5] 34.7 µM

NNC(N)=S
inactive: Potency [1] | Potency [2] | Potency [3] | Potency [4] | max response [5] 1.23% and 8.52% | Potency [6] | Potency [7] | Potency [8] | Potency [9]

CCOc1cc(Oc2ccc(C(F)(F)F)cc2Cl)ccc1[N+](=O)[O-]
inactive: Potency [1] | Potency [2] | Potency [4] | max response [5] -24.7% | Potency [6] | Potency [7] | Potency [8] | Potency [9]

CCC(=O)O[C@H]1CC[C@H]2[C@@H]3CCC4=CC(=O)CC[C@]4(C)[C@H]3CC[C@]12C
49 µM (active) and inactive: Potency [9]
inactive: Potency [1] | Potency [4]
active: Potency [2] 19.5 µM and 21.3 µM | Potency [3] 21.9 µM and 23.9 µM | Potency [5] 19.5 µM and 23.9 µM | Potency [6] 19.5 µM and 5.35 µM | Potency [7] 38.9 µM | Potency [8] 43.6 µM

Nc1ccc(-c2ccc(N)c(N)c2)cc1N
inactive: Potency [1] | Potency [2] | Potency [3] | Potency [4] | max response [5] 10% | Potency [6] | Potency [7] | Potency [8] | Potency [9]

CCCCCc1cc(O)cc(O)c1
inactive: Potency [6] | Potency [7]
active: Potency [3] 24.5 µM | Potency [5] 24.5 µM
inactive and 49 µM (active): Potency [1] | Potency [10]

Oc1ccc(-c2ccccc2)cc1
inactive: Potency [1] | Potency [4] | Potency [6] | Potency [7] | Potency [10]
active: Potency [2] 19.2 µM
inactive and 49 µM (active): Potency [8] | Potency [9]

Oc1cc(Cl)ccc1Oc1ccc(Cl)cc1Cl
active: Potency [1] 44.7 µM | Potency [2] 44.7 µM | Potency [3] 22.4 µM and 23.9 µM | Potency [4] 22.4 µM and 23.9 µM | Potency [5] 34.1 µM | Potency [6] 22.4 µM | Potency [7] 44.7 µM and 19 µM | Potency [8] 22.4 µM and 21.3 µM | Potency [9] 25.1 µM and 23.9 µM

N#CCCCl
inactive: Potency [1] | Potency [2] | Potency [3] | Potency [4] | max response [5] 2.74% and -10.7% | Potency [6] | Potency [7] | Potency [8] | Potency [9]

CCC(C)(c1ccc(O)cc1)c1ccc(O)cc1
inactive: Potency [1] | Potency [2] | Potency [4] | Potency [6] | Potency [7] | Potency [8] | Potency [9]
active: Potency [5] 24.5 µM and 43.6 µM

C#C[C@]1(O)CC[C@H]2[C@@H]3CCC4=CC(=O)CC[C@]4(C)[C@H]3CC[C@@]21C
inactive: Potency [1] | Potency [3] | Potency [4] | max response [5] -4.36% and -16.3% | Potency [7] | Potency [10] | Potency [8]
active: Potency [2] 49 µM

CC(C)(C)c1ccccc1O
inactive: Potency [1] | Potency [3] | Potency [4] | max response [5] -18.3% and -0.927% | Potency [10]
active: Potency [2] 39.4 µM | Potency [7] 44.2 µM | Potency [8] 49.5 µM | Potency [9] 49.5 µM and 49 µM

c1ccc(NNc2ccccc2)cc1
active: Potency [2] 24.5 µM | Potency [6] 24.5 µM
inactive: Potency [1] | Potency [3] | Potency [4] | max response [5] -4.96% and -2.46% | Potency [7] | Potency [8] | Potency [9]

CCN(CC)N=O
inactive: Potency [1] | Potency [2] | Potency [3] | Potency [4] | max response [5] -2.46% and 23.7% | Potency [6] | Potency [7] | Potency [8] | Potency [9]

Cc1ccc(N)c(N)c1
inactive: Potency [1] | Potency [2] | Potency [4] | Potency [6] | Potency [7] | Potency [10] | Potency [8] | Potency [9]

COc1ccc(C(CN(C)C)C2(O)CCCCC2)cc1 (stereo unspecified)
inactive: Potency [1] | Potency [2] | Potency [3] | Potency [4] | max response [5] -15.6% and -9.44% | Potency [6] | Potency [7] | Potency [8] | Potency [9]

O=C(NC(=O)c1c(F)cccc1F)Nc1ccc(Cl)cc1
inactive: Potency [1] | Potency [2] | Potency [3] | Potency [4] | Potency [6] | Potency [7] | Potency [8] | Potency [9]

CCN(N=O)C(N)=O
inactive: Potency [1] | Potency [2] | Potency [3] | Potency [4] | max response [5] 4.37% and -1.44% | Potency [6] | Potency [7] | Potency [8] | Potency [9]

O=Cc1ccco1
active: Potency [2] 21.1 µM
inactive: Potency [1] | Potency [3] | Potency [4] | max response [5] -0.5% | Potency [7] | Potency [10] | Potency [8] | Potency [9]

c1ccc(N=Nc2ccccc2)cc1
inactive: Potency [1] | Potency [3] | Potency [4] | max response [5] -14.7% and -11.3% | Potency [6] | Potency [7] | Potency [10] | Potency [8] | Potency [9]

CCOC(=O)C(C)OC(=O)c1cc(Oc2ccc(C(F)(F)F)cc2Cl)ccc1[N+](=O)[O-] (stereo unspecified)
inactive: Potency [1] | Potency [2] | max response [5] -24.2% | Potency [6] | Potency [7] | Potency [10] | Potency [8] | Potency [9]
active: Potency [3] 30.7 µM

C#CCOS(=O)OC1CCCCC1Oc1ccc(C(C)(C)C)cc1 (stereo unspecified)
inactive: Potency [1] | Potency [6] | Potency [7] | Potency [8] | Potency [9]
active: Potency [2] 21.9 µM | Potency [3] 17.4 µM and 19.5 µM | Potency [5] 7.77 µM and 21.9 µM

CCC(C)c1ccc(O)cc1 (stereo unspecified)
inactive: Potency [1] | Potency [3] | Potency [4] | max response [5] -20.1% and -0.111% | Potency [10]
active: Potency [2] 49.4 µM and 43.6 µM | Potency [6] 43.6 µM | Potency [8] 43.6 µM | Potency [9] 43.6 µM

ClC1C(Cl)C(Cl)C(Cl)C(Cl)C1Cl (stereo unspecified)
inactive and 49 µM (active): Potency [3]
inactive and 43.6 µM (active): Potency [8]
active: Potency [5] 54.9 µM
inactive and 38.9 µM (active): Potency [9]
inactive: Potency [1] | Potency [4] | Potency [7]

O=[N+]([O-])c1ccc(O)c([N+](=O)[O-])c1
inactive: Potency [1] | Potency [2] | Potency [3] | Potency [4] | max response [5] -16% | Potency [7] | Potency [10] | Potency [8] | Potency [9]

Oc1c(Cl)c(Cl)c(Cl)c(Cl)c1Cl
inactive: Potency [1] | Potency [2] | Potency [3] | Potency [4] | Potency [6] | Potency [7] | Potency [8] | Potency [9]

O=C(Nc1ccc(Br)cc1)c1cc(Br)cc(Br)c1O
inactive and 43.6 µM (active): Potency [7]
active: Potency [1] 43.5 µM | Potency [5] 17.3 µM and 19.5 µM | Potency [8] 38.9 µM | Potency [9] 19.4 µM and 24.5 µM and 23.9 µM
38.9 µM (active) and inactive: Potency [2]
inactive: Potency [3] | Potency [4]

C=CCN(CC=C)C(=O)C(Cl)Cl
inactive: Potency [1] | Potency [2] | Potency [3] | Potency [4] | max response [5] 8.06% and -1.16% | Potency [6] | Potency [7] | Potency [8] | Potency [9]

CCC(C)c1cc([N+](=O)[O-])cc([N+](=O)[O-])c1O (stereo unspecified)
inactive: Potency [1] | Potency [2] | Potency [3] | Potency [4] | max response [5] 5.87% | Potency [6] | Potency [7] | Potency [8] | Potency [9]

Nc1ccc(Cl)cc1N
inactive and 21.9 µM (active): Potency [8]
inactive and 40.4 µM (active): Potency [7]
inactive: Potency [1] | Potency [4] | Potency [10]
active: Potency [2] 21.9 µM | Potency [6] 24.5 µM | Potency [9] 10.2 µM and 21.9 µM

Cc1ccc2c(c1N)C(=O)c1ccccc1C2=O
active: Potency [3] 8.62 µM and 8.71 µM | Potency [5] 9.67 µM and 6.92 µM
inactive: Potency [1] | Potency [2] | Potency [6] | Potency [7] | Potency [8] | Potency [9]
